In PubChem BioAssay one finds inhibition data, which are given here for 25 compounds.

What is called inhibition is the drop in the measured response relative to a control, in per cent.

Assay [1] in a line: StAR promoter reporter inhibitors, counter-screen for LRH-1 inverse agonist project, cell-based, luminescence, high throughput (AID 651611; in the data active = inhibition above about 28%). Conditions: StAR promoter luciferase reporter counterscreen, at 3.6 µM, hits give high values. For orientation: Counterscreens check selectivity or assay interference.
Assay [2] has as its target Nuclear receptor subfamily 5 group A member 2 (Homo sapiens) (UniProt O00482). Kind of assay: NR5A2 activity suppression in reporter cells – cell-based, luminescence, confirmation (AID 651613; in the data active = inhibition above about 42%;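 note: HEK293T cells co-transfected with LRH-1 and StAR promoter luciferase reporter; 0% = vehicle wells and 100% = parental cells lacking receptor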). Conditions: cell-based LRH-1 luciferase reporter, inverse agonism; at 3.6 µM; hits give high values.
Assay [3] addresses Steroidogenic factor 1 (Homo sapiens) (UniProt Q13285). Kind of assay: inverse agonism at SF1 nuclear receptor – cell-based, luminescence, high throughput, counter-screen for LRH-1 inverse agonist project (AID 651614).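 Note: cells cotransfected with StAR promoter reporter and SF1 expression vector; 0% = vehicle on cells with receptor and 100% = vehicle on cells lacking receptor.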 Conditions: cell-based SF1 luciferase reporter, at 3.6 µM, hits give high values.
A short description of assay [4]: compounds suppressing VP16-driven luciferase signal – cell-based, luminescence, high throughput, counter-screen for LRH-1 inverse agonist project (AID 651615; in the data active = inhibition above about 33%). Conditions: Gal4-VP16 luciferase reporter cells, at 3.6 µM, hits give high values.
For assay [5], the system named is transactivating tegument protein VP16 (Human herpesvirus 1). Kind of assay: compounds suppressing VP16-driven luciferase signal – cell-based, luminescence, single concentration, counter-screen for SRC2 inhibitor project (AID 652007; in the data active = inhibition above about 36%). Conditions: cell-based VP16 transactivation luciferase reporter, at 8.9 µM, hits give high values.
Assay [6] deals with Nuclear receptor coactivator 2 (Homo sapiens) (UniProt Q15596). Kind of assay: inhibition of GAL4-SRC2 driven luciferase expression – cell-based, luminescence, HEK293, triplicate, confirmation (AID 652008;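 active = mean inhibition above 46.5%, the solvent-only control mean plus 3 SD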;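 note: 0% = DMSO-treated cells and 100% = Gossypol at 36 µM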). Conditions: HEK293 GAL4-SRC2 luciferase reporter, at 8.9 µM, hits give high values. A general note: Reporter assays use an easily measured gene product as a stand-in for the process of interest.

A number with no mark means an inactive call. The source made the active and inactive calls. Cut-off read from the data, not from the text of the source, unless noted: active = inhibition above about 44%; inactive = the rest.

Sequence of Steroidogenic factor 1 (Homo sapiens) (Q13285 whole entry, looked up, the tested form may be a part): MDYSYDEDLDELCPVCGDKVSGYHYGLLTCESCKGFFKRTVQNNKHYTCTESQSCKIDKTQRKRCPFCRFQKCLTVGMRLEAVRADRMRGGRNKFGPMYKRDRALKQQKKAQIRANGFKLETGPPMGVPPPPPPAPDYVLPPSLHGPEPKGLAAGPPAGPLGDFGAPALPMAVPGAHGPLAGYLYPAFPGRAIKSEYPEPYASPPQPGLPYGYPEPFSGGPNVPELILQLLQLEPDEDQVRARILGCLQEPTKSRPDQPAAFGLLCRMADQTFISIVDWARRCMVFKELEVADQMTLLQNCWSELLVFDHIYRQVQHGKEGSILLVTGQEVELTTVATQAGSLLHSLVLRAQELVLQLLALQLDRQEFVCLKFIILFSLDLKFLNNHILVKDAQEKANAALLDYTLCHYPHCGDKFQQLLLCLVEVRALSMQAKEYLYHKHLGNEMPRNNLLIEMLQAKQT
Sequence of Nuclear receptor coactivator 2 (Homo sapiens) (Q15596 whole entry, looked up, the tested form may be a part): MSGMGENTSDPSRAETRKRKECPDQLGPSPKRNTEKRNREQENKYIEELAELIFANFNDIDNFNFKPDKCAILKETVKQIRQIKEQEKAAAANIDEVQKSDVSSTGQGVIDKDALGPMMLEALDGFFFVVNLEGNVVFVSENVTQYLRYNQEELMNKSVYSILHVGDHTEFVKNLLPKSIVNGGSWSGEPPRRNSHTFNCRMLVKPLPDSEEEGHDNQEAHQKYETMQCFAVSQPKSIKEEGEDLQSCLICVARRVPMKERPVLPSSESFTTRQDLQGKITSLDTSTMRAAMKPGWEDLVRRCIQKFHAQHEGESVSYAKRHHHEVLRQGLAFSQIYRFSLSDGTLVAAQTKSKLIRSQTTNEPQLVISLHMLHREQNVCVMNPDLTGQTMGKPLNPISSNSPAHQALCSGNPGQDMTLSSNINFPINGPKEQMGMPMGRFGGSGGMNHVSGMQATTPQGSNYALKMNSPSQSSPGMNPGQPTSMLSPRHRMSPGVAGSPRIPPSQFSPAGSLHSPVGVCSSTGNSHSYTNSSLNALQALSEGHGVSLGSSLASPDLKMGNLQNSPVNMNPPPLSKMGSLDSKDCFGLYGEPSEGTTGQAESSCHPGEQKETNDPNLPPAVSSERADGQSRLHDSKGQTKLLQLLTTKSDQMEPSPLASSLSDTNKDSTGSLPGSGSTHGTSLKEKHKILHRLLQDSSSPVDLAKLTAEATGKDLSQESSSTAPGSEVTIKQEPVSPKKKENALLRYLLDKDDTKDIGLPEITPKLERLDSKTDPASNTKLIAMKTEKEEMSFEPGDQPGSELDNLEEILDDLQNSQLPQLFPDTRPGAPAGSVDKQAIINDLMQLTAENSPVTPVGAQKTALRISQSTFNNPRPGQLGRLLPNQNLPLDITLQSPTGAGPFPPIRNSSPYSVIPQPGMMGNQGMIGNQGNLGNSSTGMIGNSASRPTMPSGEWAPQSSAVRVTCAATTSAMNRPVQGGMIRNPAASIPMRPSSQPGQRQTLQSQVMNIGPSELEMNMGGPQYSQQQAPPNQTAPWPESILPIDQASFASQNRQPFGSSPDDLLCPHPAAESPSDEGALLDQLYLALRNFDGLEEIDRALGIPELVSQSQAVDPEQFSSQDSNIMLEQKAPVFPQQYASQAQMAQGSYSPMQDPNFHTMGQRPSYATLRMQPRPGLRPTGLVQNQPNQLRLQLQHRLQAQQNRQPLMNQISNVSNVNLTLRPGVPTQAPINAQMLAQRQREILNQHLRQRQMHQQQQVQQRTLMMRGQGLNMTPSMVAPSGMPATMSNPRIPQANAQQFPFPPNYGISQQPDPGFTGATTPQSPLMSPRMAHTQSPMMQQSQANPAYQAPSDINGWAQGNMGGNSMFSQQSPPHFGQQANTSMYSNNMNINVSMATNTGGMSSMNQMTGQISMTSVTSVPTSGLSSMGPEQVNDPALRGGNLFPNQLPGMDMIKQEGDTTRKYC
Sequence of Nuclear receptor subfamily 5 group A member 2 (Homo sapiens) (O00482 whole entry, looked up): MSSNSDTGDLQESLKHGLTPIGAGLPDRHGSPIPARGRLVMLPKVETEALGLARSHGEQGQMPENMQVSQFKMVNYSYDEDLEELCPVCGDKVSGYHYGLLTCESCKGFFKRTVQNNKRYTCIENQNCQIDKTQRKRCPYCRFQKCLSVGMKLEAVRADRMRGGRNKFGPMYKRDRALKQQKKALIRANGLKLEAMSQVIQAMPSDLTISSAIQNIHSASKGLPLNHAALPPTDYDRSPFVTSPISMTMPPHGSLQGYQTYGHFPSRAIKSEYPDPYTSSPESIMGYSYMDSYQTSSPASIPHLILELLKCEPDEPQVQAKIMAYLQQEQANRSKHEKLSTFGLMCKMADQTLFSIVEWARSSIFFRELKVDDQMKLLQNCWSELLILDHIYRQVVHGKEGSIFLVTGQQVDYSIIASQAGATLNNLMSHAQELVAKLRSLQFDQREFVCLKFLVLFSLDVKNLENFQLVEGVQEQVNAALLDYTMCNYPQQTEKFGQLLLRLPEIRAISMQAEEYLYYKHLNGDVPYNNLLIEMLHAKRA

On to `Cc1cc(N2CCN(c3nc4ccccc4s3)CC2)n2ncnc2n1`, for which the inhibition in assay [1] was 21.5%; in assay [2], 52.4% (active); in assay [3] it was 54.6% (active); in assay [4], 50.3% (active).
On the same counts, the results for `O=C(Cn1cc(COc2ccc(C(=O)c3ccccc3)cc2)nn1)c1ccc(O)cc1` are 25.8%, 47.4% (active), 57% (active) and 59.6% (active).
The matching figures for `CCN(CC)C(=O)CSc1nc2ccc(NC(=O)CSc3nccn3C)cc2s1`: -37.7%, 0.81%, 7.59% and -9.75%.
The matching figures for `CCOc1ccc(CCNC(=O)COC(=O)c2cccc(S(=O)(=O)N3CCCC3)c2)cc1OCC`: -4.16%, 58.6% (active), 54.1% (active) and 9.86%.
Consider `COC(=O)c1ccc(CNC(=O)COC(=O)c2cc(Cl)nc(Cl)c2)cc1`, for which the inhibition in assay [1] was 11.2%; in assay [2] it was 52.4% (active); in assay [3], 37.1%; in assay [4] it was 11.2%.
For `OC1(c2ccc(OC(F)F)cc2)CSC(=Nc2cccnc2)N1C1CC1` (stereo unspecified), the inhibition in assay [1] is 11.3%; in assay [2], 43.3% (active); in assay [3], 48.8% (active); in assay [4], 40% (active).
Consider `NS(=O)(=O)c1ccc(CCNC(=O)COc2ccc3c4c(c(=O)oc3c2)CCC4)cc1`, for which the inhibition in assay [1] was 13.4%; in assay [2], 41.7% (active); in assay [3] it was 38.2%; in assay [4] it was -15.4%.
On the same counts, the results for `CCOc1cc2c(cc1OCC)C(c1ccc(OC)cc1)N(c1ccccc1)C(=O)C2` (stereo unspecified) are -4.63%, 3.16%, -5% and -4.52%.
The matching figures for `Cn1cccc1C(=O)OCC(=O)N1CCN(c2ccccc2)CC1`: 2.85%, 32.7%, 35% and -18.1%.
The matching figures for `COc1ccc(NC(=O)CS(=O)(=O)c2ccc(C)cc2)c(OC)c1`: 17%, 53.1% (active), 56% (active) and -1.68%.
In the case of `Cc1cc(C)nc(SCC(=O)Nc2ccc(N3CCOCC3)c(Cl)c2)n1`, the inhibition in assay [1] is -5.17%; in assay [2] it was 67.5% (active); in assay [3] it was 59.8% (active); in assay [4], 35.7% (active).
On to `Cc1c(Cl)cccc1NC(=O)CSc1sc2c(O)cc(=O)[nH]c2c1C#N`, for which the inhibition in assay [1] is -3.35%; in assay [2], 25.5%; in assay [3] it was 29.2%; in assay [4] it was 6.14%.
On the same counts, the results for `CC(C)(C)c1ccc(C(=O)Nc2ccc(C(=O)NCc3cccnc3)cc2)cc1` are 82.1% (active), 90.4% (active), 93.2% (active) and 61% (active).
With `Cc1ccc(-c2nc(NC(=O)c3nn(C)cc3[N+](=O)[O-])sc2C)cc1`, the inhibition in assay [1] was 18.9%; in assay [2], 21.2%; in assay [3], 32.2%; in assay [4], -0.37%; in assay [5] it was 35.3%; in assay [6] it was 50.5% (active).
Turning to `CCOC(=O)c1ccc(NC(=O)CSc2nnc(COc3ccccc3OC)n2C)cc1`, the inhibition in assay [1] was -2.53%; in assay [2] it was 40.4%; in assay [3], 35.7%; in assay [4] it was -6.59%.
On the same counts, the results for `CCCc1cc(=O)oc2cc(OCC(=O)NC3CC(C)(C)NC(C)(C)C3)ccc12` are -0.91%, 53% (active), 45.7% (active) and 2.6%.
On the same counts, the results for `COc1ccc(CC(=O)Nc2ccncc2Cl)cc1` are 7.9%, 57.3% (active), 49.8% (active) and 43% (active).
On the same counts, the results for `CCOc1ccc(S(=O)(=O)NCc2ccncc2)cc1` are 25.8%, 61.1% (active), 59.4% (active) and 51.8% (active).
As for `Clc1ccccc1-c1nnc2sc(-c3ccc(Br)o3)nn12`, the inhibition in assay [1] is 5.07%; in assay [2], 43.5% (active); in assay [3], 54.5% (active); in assay [4], -2.86%.
The matching figures for `Cc1cc(C)c2nc(NC(=O)c3ccc([N+](=O)[O-])o3)sc2c1`: -2.6%, 50.8% (active), 53.7% (active) and -14.5%.
On the same counts, the results for `O=C(Cn1cnc2c(nnn2-c2ccccc2)c1=O)NCC1CCCO1` (stereo unspecified) are -2.93%, 16.6%, -2.18% and 7.48%.
On to `c1ccc2c(c1)CCN(c1ncnc3c1[nH]c1ccccc13)C2`, for which the inhibition in assay [1] is 25.5%; in assay [2] it was 68.5% (active); in assay [3] it was 69.5% (active); in assay [4] it was 58.2% (active); in assay [5], 25.4%; in assay [6] it was 40.2%.
For `COc1ccc(O)c(/C=N/Nc2nc(Nc3ccccc3)nc(-n3nc(C)cc3C)n2)c1`, the inhibition was 21.3% in assay [1], -28.7% in assay [2], -41.8% in assay [3] and -35.4% in assay [4].
On the same counts, the results for `O=C(CCl)NCCN1C(=O)S/C(=C\c2cccnc2)C1=O` are 10.2%, 55.9% (active), 57.4% (active) and -3.37%.
On to `Cc1ccnc2c1ccc1cccnc12`, for which the inhibition in assay [1] was 82.7% (active); in assay [2], 108% (active); in assay [3], 67.4% (active); in assay [4], 65.5% (active); in assay [5], -9.35%; in assay [6] it was 29%.
